From PubChem BioAssay AID1578 (Sanford-Burnham Center for Chemical Genomics, 2009)
Screen size: about 290,000 compounds; about 3,000 (1%) were called active. The sample holds actives, similar compounds and a random draw of the others, so the mix is not that of the screen. Unmarked numbers belong to inactive results. No stated cut-off is given here; in the data, active means inhibition mostly above about 36% (no sharp cut-off); inactive means mostly below about 34%.

Assay: inhibition of NOD1-driven NF-kB reporter – cell-based, luminescence, uHTS, primary screen (AID 1578);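 further: HEK-293T reporter cells stimulated with the NOD1 agonist gamma-tri-DAP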
Details: NOD1-driven NF-kB luciferase reporter cells, at 4 µM, active compounds read high

First: NC(=O)CC(NC(=O)Cc1ccc(Cl)cc1)c1ccc(NC2CCCCC2)c([N+](=O)[O-])c1 (centres undefined)
Second: C/C(CC(=O)NCc1ccc(Cl)cc1)=N\NC(=O)Cc1ccccc1
The inhibition of the first is higher: -4.6% for the first, -22.7% for the second.

First: Oc1csc(Cc2nc(-c3ccc(-c4ccccc4)cc3)cs2)n1
Second: Oc1csc(Cc2nc(-c3ccc4ccccc4c3)cs2)n1
The inhibition of the first is higher: 31.2% for the first, 4.6% for the second.

Compared with `O=C(Nn1cc(C(=O)Nc2ccc(F)cc2F)c2ccccc2c1=O)c1cnccn1`, `COC(=O)c1cn(NC(=O)c2cnccn2)c(=O)c2ccccc12` is higher in inhibition: -21.1% for the first, 3% for the second.

Going from `C=CCN1C(=O)/C(=C2/C(=O)N(CC(=O)O)c3ccccc32)S/C1=N/c1nccs1` to `O=C(NCc1cccs1)c1cnc2ccccn2c1=O`, the inhibition falls from -5.4% to -8.1%.

Going from `CCN(CC)CCn1c(NC(=O)c2ccccc2O)nc2ccccc21` to `CCOC(=O)c1ccc(NC(=O)c2cc(C)nn2-c2ccccc2)cc1`, the inhibition falls from 19% to -1.2%.

Compared with `O=C(CCCNS(=O)(=O)c1cccc2nsnc12)NCc1ccc(Cl)cc1`, `Cc1ccc(CNC(=O)CNS(=O)(=O)c2cccc3nsnc23)cc1` is lower in inhibition: -12% for the first, -18.7% for the second.

Compared with `Cn1ncc(N=Cc2ccccc2)c1C(N)=O`, `CN1/C(=C/c2cccc[n+]2C)Sc2ccccc21` is higher in inhibition: -13.3% for the first, -2.3% for the second.

Going from `CCc1ccc(NC(=O)C2CCN(S(=O)(=O)c3ccc4c(c3)NC(=O)C(C)S4)CC2)cc1` (centres undefined) to `Cc1ccc(NC(=O)C2CCN(S(=O)(=O)c3ccc4c(c3)NC(=O)C(C)S4)CC2)cc1C` (centres undefined), the inhibition falls from 30.4% to 6.5%.

Compared with `CC1Sc2ccc(S(=O)(=O)N3CCN(c4ccccc4)CC3)cc2NC1=O` (centres undefined), `COc1ccc(N2CCN(S(=O)(=O)c3ccc4c(c3)NC(=O)C(C)C(=O)N4)CC2)cc1` (centres undefined) is lower in inhibition: 30.2% for the first, -0.5% for the second.

First: CC1Sc2ccc(S(=O)(=O)N3CCC(C(=O)Nc4cccc(Cl)c4)CC3)cc2NC1=O (centres undefined)
Second: Cc1cc(C)cc(NC(=O)C2CCN(S(=O)(=O)c3ccc4c(c3)NC(=O)C(C)S4)CC2)c1 (centres undefined)
The inhibition of the first is higher: 7.5% for the first, -10.4% for the second.

Going from `COc1ccc(C(C)(C)C)cc1NC(=O)CCNC(=O)c1ccco1` to `COc1cccc(CN(C)CC(=O)NCc2ccccc2Cl)c1`, the inhibition rises from -35.1% to 8.1%.

First: O=C(CN1CCCCC1)NNC(=O)c1cccc(Br)c1
Second: O=C(CN1CCN(Cc2ccccc2)CC1)Nc1ccc([N+](=O)[O-])cc1C(=O)Nc1ccccc1F
The inhibition of the first is higher: 5.1% for the first, -2.7% for the second.

First: CCCc1nnc(NC(=O)Cn2c(=O)oc3cc(Br)ccc32)s1
Second: CC(NC(=O)CSc1ncn[nH]1)c1ccc(Cl)cc1Cl (centres undefined)
The inhibition of the first is higher: -17.9% for the first, -18% for the second.

Compared with `COc1ccc2[nH]c(=O)c(CN(CC3CCCO3)C(=S)Nc3ccccc3)cc2c1` (centres undefined), `COc1ccc2[nH]c(=O)c(CN(CC3CCCO3)C(=S)Nc3ccc(C)cc3)cc2c1` (centres undefined) is higher in inhibition: -31.7% for the first, -18.3% for the second.

Compared with `Cc1ccc(OCC(=O)Nc2ccc(NC(=O)c3ccccc3)cc2)cc1C`, `COc1ccc(NC(=S)Nc2ccc(N)c([N+](=O)[O-])c2)cc1` is lower in inhibition: -12.6% for the first, -69.8% for the second.

Compared with `CCOC(=O)c1nc2sc(C)c(C)c2c(=O)[nH]1`, `CCOC(=O)/C(=C\c1ccc(Cl)cc1)c1nc2sc(C)c(C)c2c(=O)[nH]1` is higher in inhibition: 4.3% for the first, 58.5% for the second.

First: CCOC(=O)C1CCN(C(=O)CCc2c(C)nc3ncnn3c2C)CC1
Second: CCOC(=O)N1CCN(Cc2cc(Cl)c3cccnc3c2O)CC1
The inhibition of the first is higher: 2.5% for the first, -1.5% for the second.

First: O=[N+]([O-])c1cc(Cl)c2cccnc2c1O
Second: OCCN1CCN(Cc2cc(Cl)c3cccnc3c2O)CC1
The inhibition of the first is lower: -7.9% for the first, 26.4% for the second.

Going from `O=C(Cc1c(O)c2ccccc2oc1=O)c1ccc(C(F)(F)F)cc1` to `Fc1ccccc1NC(=S)NNc1ncc(C(F)(F)F)cc1Cl`, the inhibition rises from -10.7% to 12.4%.

Compared with `Cc1c(CNCc2cccs2)c(C(=O)O)c(C)n1Cc1ccccc1`, `Cc1ccccc1-n1c(=O)cc(N2CCN(Cc3ccccc3)CC2)[nH]c1=O` is lower in inhibition: 8.7% for the first, -4.3% for the second.

Compared with `O=C(NC1CCCCC1)N1CCCC(CNS(=O)(=O)Cc2ccccc2)C1` (centres undefined), `O=C1CCCN1CCC(=O)N1CCCC(Nc2ccc(F)c(F)c2)C1` (centres undefined) is lower in inhibition: -23.7% for the first, -39.2% for the second.

Going from `C/C(=N/Nc1ncc(C(F)(F)F)cc1Cl)c1ccncc1` to `COc1ccc(-c2cc(C(F)(F)F)nc(-n3cncn3)n2)cc1`, the inhibition rises from -9% to 18.2%.

Going from `Oc1cc2c(cc1CN1CCN(c3cccc(C(F)(F)F)c3)CC1)CCC2` to `Cc1nn(Cc2ccc(F)cc2)c2sc(C(=O)Nc3ccc(N4CCOCC4)cc3N3CCOCC3)cc12`, the inhibition falls from 19.7% to -10.3%.

Going from `CN1C(=O)C(c2nnc(Nc3cccc4ccccc34)s2)C2CC1(C)Oc1ccccc12` (centres undefined) to `Cc1ccc(C(=O)NCc2nnc(SCC(=O)NC(C)c3ccccc3)n2C)cc1` (centres undefined), the inhibition falls from 3.3% to -35.4%.

Compared with `COc1cccc(-c2cc(C(F)(F)F)nc(-n3cccn3)n2)c1`, `COc1ccc2c(c1)N(C)/C(=C/c1cccc[n+]1C)S2` is higher in inhibition: -19.7% for the first, 2.2% for the second.

First: NNC(=O)c1csc(COc2cc(Cl)cc(Cl)c2)n1
Second: Cc1ccc(C)c(S(=O)(=O)N=Nc2c(O)[nH]c3ccccc23)c1
The inhibition of the first is higher: -9.6% for the first, -24.6% for the second.

In the case of `Cc1sc(Cc2nc(O)cs2)nc1-c1ccccc1`, the inhibition was 97.9% (active).
With `O=C(Nn1cc(C(=O)Nc2ccccc2F)c2ccccc2c1=O)c1cnccn1` the inhibition was 47.1% (active).
For `O=C(CNS(=O)(=O)c1cccc2nsnc12)NCc1ccc(Cl)cc1`, the inhibition was 47.4% (active).
With `COc1ccc2[nH]c(=O)c(CN(CC3CCCO3)C(=S)Nc3cccc(C)c3)cc2c1` (centres undefined) the inhibition was 46.6% (active).
For `CCOC(=O)/C(=C\c1cccc(O)c1)c1nc2sc(C)c(C)c2c(=O)[nH]1`, the inhibition was 105% (active).
In the case of `O=c1oc2ccccc2c(O)c1Cc1cc(Cl)c2cccnc2c1O`, the inhibition was 62.6% (active).
For `COc1cccc(-c2cc(C(F)(F)F)nc(-n3cncn3)n2)c1`, the inhibition was 97.6% (active).
